{"source": "PubChem BioAssay (Tox21)", "note": "Calls of active or inactive are those of the source. The call rests on the fitted dose curve. Where a SMILES comes first, the peptide text is derived from it. On the % scale 0 is the no-effect control and ±100 the full control effect."}
{"biological_target": "Androgen receptor (Homo sapiens) (UniProt P10275)", "sequence (P10275 whole entry, looked up)": "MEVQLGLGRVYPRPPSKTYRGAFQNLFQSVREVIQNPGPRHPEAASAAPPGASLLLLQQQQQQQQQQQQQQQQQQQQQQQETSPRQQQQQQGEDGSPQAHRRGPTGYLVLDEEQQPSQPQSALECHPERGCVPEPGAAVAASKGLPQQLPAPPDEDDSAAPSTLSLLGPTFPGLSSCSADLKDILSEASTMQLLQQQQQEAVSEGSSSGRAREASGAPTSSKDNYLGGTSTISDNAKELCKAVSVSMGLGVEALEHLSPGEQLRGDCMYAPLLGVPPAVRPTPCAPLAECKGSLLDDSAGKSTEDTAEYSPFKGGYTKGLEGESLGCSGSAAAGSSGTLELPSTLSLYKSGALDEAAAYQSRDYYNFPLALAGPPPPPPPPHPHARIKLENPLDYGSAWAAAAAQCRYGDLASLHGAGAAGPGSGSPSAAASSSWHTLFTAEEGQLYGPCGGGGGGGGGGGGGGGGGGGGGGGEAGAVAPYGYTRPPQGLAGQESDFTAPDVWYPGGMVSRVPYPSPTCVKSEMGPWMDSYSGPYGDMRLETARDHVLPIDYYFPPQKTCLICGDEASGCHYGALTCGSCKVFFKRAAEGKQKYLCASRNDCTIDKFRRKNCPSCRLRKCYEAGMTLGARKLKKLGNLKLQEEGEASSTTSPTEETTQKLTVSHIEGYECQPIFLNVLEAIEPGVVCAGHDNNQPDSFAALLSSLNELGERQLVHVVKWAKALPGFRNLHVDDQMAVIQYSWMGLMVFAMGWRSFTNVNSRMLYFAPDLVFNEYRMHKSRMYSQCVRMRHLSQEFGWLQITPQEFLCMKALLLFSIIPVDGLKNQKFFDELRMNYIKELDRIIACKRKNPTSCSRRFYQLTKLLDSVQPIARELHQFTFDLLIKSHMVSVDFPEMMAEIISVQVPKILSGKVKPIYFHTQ", "assay": "qHTS assay to identify small molecule agonists of the androgen receptor (AR) signaling pathway in the presence of an antagonist (AID 1259381); further: nearly all actives have a fitted effect of over 15% in size", "conditions": "MDA-kb2 MMTV-luciferase, AR agonist + nilutamide, 16 h; series mostly up to 92.4 µM", "source_text": "National Center for Advancing Translational Sciences [NCATS] NIH Chemical Genomics Center [NCGC] U.S. Environmental Protection Agency [EPA] National Institutes of Environmental Health Sciences [NIEHS] National Toxicology Program [NTP] Assay overview: Androgen receptor (AR) is an important member of nuclear receptor family. Its signaling plays a critical role in AR-dependent prostate cancer and other androgen related diseases. Considerable attention has been given in the past decades to develop methods to study and screen for the environmental chemicals that have the potential to interfere with metabolic homeostasis, reproduction, developmental and behavioral functions. Therefore AR binding assay for screening against androgen agonists and antagonists can be used to identify potential endocrine disruptors. MDA-kb2 cells (from ATCC, deposited by Wilson et al.) are human breast carcinoma cells that were stably transfected with a luciferase reporter gene under control of the MMTV promoter that contains response elements for both androgen receptor (AR) and glucocorticoid receptor (GR). This particular screening for measuring luciferase reporter gene activity using MDA-kb2 cells against Tox21 10K library compounds is a confirmation study on agonist mode screening in the presence of AR-antagonist compound (Nilutamide) at 3.0uM final concentration.\nAssay Protocol Summary: MDA-kb2 cells (cells cultured without CO2) were dispensed at 3,000 cells/well in 4uL of culture medium into white wall/solid-bottom 1536-well plates (Corning Life Sciences, Corning, NY) using a Multidrop Combi (Thermo Fisher Scientific Inc., Waltham, MA) dispenser. The assay plates were incubated at 37C and 0% CO2 for 5hr. One uL of 3.0uM (final concentration) Nilutamide or assay buffer was added using two separate tips of Flying Reagent Dispenser (FRD, Aurora Discovery, San Diego, CA). Then 23nL of compounds dissolved in DMSO at 15 concentrations and positive controls were transferred to the assay plates using a Pintool station (Wako, San Diego, CA). The assay plates were incubated at 37C and 0% CO2 for 16hr. For luciferase read, 4uL/well ONE-Glo reagent (Promega Corporation, Madison, WI) was added to each well of the assay plates using FRD. After 30min incubation at room temperature, the luminescence signal was measured using a ViewLux plate reader (PerkinElmer, Shelton, CT)."}
{"smiles": "CCO", "outcome": "inactive"}
{"smiles": "COCCc1ccccn1", "outcome": "inactive"}
{"smiles": "C=CCOC(=O)CCCCCC", "outcome": "inactive"}
{"smiles": "CC(C)COC(=O)c1ccccc1", "outcome": "inactive"}
{"smiles": "CCO[Si](CC)(OCC)OCC", "outcome": "inactive"}
{"smiles": "C#CCN[C@@H]1CCc2ccccc21", "outcome": "inactive"}
{"smiles": "Cc1ccc(C(=O)O)cc1[N+](=O)[O-]", "outcome": "inactive"}
{"smiles": "O=C(Cl)c1ccccc1[N+](=O)[O-]", "outcome": "inactive"}
{"smiles": "CC(C)NC(=O)c1ccc(C=O)cc1", "outcome": "inactive"}
{"smiles": "N[C@@H](CSCCCO)C(=O)O", "activation": "-0.115% [at 19 µM] (inactive)"}
{"smiles": "CCC(=O)c1c(O)cc(O)cc1O", "outcome": "inactive"}
{"smiles": "CC(C)[C@H]1CC[C@H](C)C[C@@H]1O", "outcome": "inactive"}
{"smiles": "OC[C@H]1O[C@@H](O[C@@H]2[C@@H](CO)O[C@](O)(CO)[C@H]2O)[C@H](O)[C@@H](O)[C@H]1O", "outcome": "inactive"}
{"smiles": "COC(C)(OC)OC", "outcome": "inactive"}
{"smiles": "CC(=O)O[C@@H]1CC2CCC1(C)C2(C)C", "note": "(stereo not given in full)", "outcome": "inactive"}
{"smiles": "COc1cc(/C=C/C(N)=O)cc(OC)c1OC", "outcome": "inactive"}
{"smiles": "Nc1nc(-c2ccccc2)c(Br)c(=O)[nH]1", "outcome": "inactive"}
{"smiles": "COc1cc(OC)nc(O[C@H](C(=O)O)C(OC)(c2ccccc2)c2ccccc2)n1", "outcome": "inactive"}
{"smiles": "[O-][n+]1cccc(/C(Cl)=N/OC[C@@H](O)CN2CCCCC2)c1", "outcome": "inactive"}
{"smiles": "COC(=O)CCCCC(CCSS/C(CCO)=C(\\C)N(C=O)Cc1cnc(C)nc1N)SC(C)=O", "note": "(stereo not given)", "outcome": "inactive"}
{"smiles": "CC(C)C1OCCN1CCOC(=O)NCCCCCCNC(=O)OCCN1CCOC1C(C)C", "note": "(stereo not given)", "outcome": "inactive"}
{"smiles": "Cc1c(C(=O)c2c[nH]n(C)c2=O)ccc(S(C)(=O)=O)c1C1=NOCC1", "outcome": "inactive"}
{"smiles": "OCC1CCC(CO)CC1", "note": "(stereo not given)", "outcome": "inactive"}
{"smiles": "CC(S)C(C)S", "note": "(stereo not given)", "outcome": "inactive"}
{"smiles": "O=C(O)CSCC(=O)NC1CCSC1=O", "note": "(stereo not given)", "outcome": "inactive"}
{"smiles": "CCC(=O)Oc1ccc2c(c1)CC[C@@H]1[C@@H]2CC[C@@]2(C)[C@H]1C[C@@H](OC(=O)CC)[C@@H]2OC(=O)CC", "outcome": "inactive"}
{"smiles": "CC(=O)c1cc(C)oc1C", "outcome": "inactive"}
{"smiles": "CC(=O)CC(=O)OC(C)(C)C", "outcome": "inactive"}
{"smiles": "O=C(CCCl)NCCc1ccccc1", "outcome": "inactive"}
{"smiles": "OC1(c2ccc(Cl)cc2)CCNCC1", "outcome": "inactive"}
{"smiles": "CC(=O)CC(=O)Nc1ccc(C)cc1C", "outcome": "inactive"}
{"smiles": "CC(=O)N[C@@H](CO)C(=O)N[C@@H](CC(=O)O)C(=O)N[C@@H](CCCCN)C(=O)N1CCC[C@H]1C(=O)O", "note": "(Ac-SDKP-OH)", "outcome": "inactive"}
{"smiles": "CCCCCCCCCOC(=O)c1ccccc1C(=O)OCCCCCCCCC", "outcome": "inactive"}
{"smiles": "COc1ccc(CCO)cc1", "outcome": "inactive"}
{"smiles": "O=C(NCN1CCOCC1)c1cnccn1", "outcome": "inactive"}
{"smiles": "COc1ccc2c(c1)c1c3n2CCN(C)C3=NCC1", "outcome": "inactive"}
{"smiles": "CC(=O)OC1CCCCC1C(C)(C)C", "note": "(stereo not given)", "outcome": "inactive"}
{"smiles": "CCOc1ccccc1OCC1CNCCO1", "note": "(stereo not given)", "outcome": "inactive"}
{"smiles": "CC(C)C[C@@H]1[C@H](c2ccccc2)OC(=O)N1CCCN1CCCCCC1", "outcome": "inactive"}
{"smiles": "C/C=C(\\C)C(C)=O", "outcome": "inactive"}
